Reference: PubChem BioAssay (Tox21)
Values without a mark were called inactive. Results filed as inconclusive are left out. A call without a number means that no potency is given here. Active and inactive are the calls of the source. Unless noted, the call rests on the fitted dose curve; in most records, active means well fitted curve in the direction sought with a large enough effect in the repeat runs; inconclusive means weak or mixed curves; inactive means no such curve, though single readings can be large; an effect the other way counts as inactive or inconclusive.

Columns and labels:
[1] = qHTS assay to identify small molecule agonists of the sonic hedgehog signaling (Shh) pathway (AID 1259368; calls by dose curve; further: series mostly up to about 92 µM; nearly all actives have a fitted effect of over 15% in size)
How it was run: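 NIH/3T3-derived 3T3Gli1-Luc cells carrying a stably integrated Gli1 response element–firefly luciferase reporter were plated, left 4 hr at 37 C, then given compounds in DMSO for 24 hr. Luminescence was read 30 min after adding luciferase reagent.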

[2] = qHTS assay to identify small molecule antagonists of the sonic hedgehog signaling (Shh) pathway (AID 1259369; calls by dose curve; further: nearly all actives have a fitted effect of over 45% in size)
How it was run: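 NIH/3T3-derived 3T3Gli1-Luc cells with stably integrated Gli1-Luc reporter were preincubated 4hr at 37 C, then given compounds in DMSO plus Shh conditioned medium and incubated 24hr. Firefly luciferase luminescence read after 30min reagent at room temperature.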

[3] = target: Estrogen receptor beta (Homo sapiens) (UniProt Q92731); assay: qHTS assay to identify small molecule agonists of the estrogen receptor beta (ER-beta) signaling pathway (AID 1259377; active means well fitted activation curve with a large enough effect in the signal ratio in the repeat runs, not every such curve was filed as active; the % refers to the signal ratio)
Estrogen receptor beta (Homo sapiens), sequence (Q92731 whole entry, looked up): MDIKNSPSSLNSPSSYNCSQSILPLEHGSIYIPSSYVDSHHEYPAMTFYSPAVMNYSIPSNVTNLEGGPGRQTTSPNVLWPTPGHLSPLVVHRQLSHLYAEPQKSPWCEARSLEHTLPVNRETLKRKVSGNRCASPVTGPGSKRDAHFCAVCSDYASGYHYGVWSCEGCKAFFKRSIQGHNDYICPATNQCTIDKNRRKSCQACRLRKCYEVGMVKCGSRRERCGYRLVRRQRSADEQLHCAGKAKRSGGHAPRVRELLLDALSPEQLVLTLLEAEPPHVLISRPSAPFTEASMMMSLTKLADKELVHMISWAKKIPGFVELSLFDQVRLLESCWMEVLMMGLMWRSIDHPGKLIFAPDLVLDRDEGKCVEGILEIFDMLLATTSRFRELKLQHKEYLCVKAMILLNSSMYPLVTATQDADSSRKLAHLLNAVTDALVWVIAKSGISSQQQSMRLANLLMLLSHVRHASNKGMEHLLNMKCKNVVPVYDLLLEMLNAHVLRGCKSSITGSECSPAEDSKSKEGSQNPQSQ
How it was run: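 In HEK293T cells bearing a UAS-beta-lactamase reporter under ER-beta control, DMSO-delivered compounds were incubated for 16 hr at 37C. Activity was detected as fluorescence 2 hours after LiveBLAzer B/G FRET substrate addition.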

[4] = target: Estrogen receptor beta (Homo sapiens) (UniProt Q92731); assay: qHTS assay to identify small molecule antagonists of the estrogen receptor beta (ER-beta) signaling pathway (AID 1259378; active means well fitted inhibition curve with a large enough effect in the signal ratio in the repeat runs, not every such curve was filed as active; the % refers to the signal ratio)
How it was run: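 ER-beta-UAS-bla HEK293T (GripTite) cells in 2% charcoal-stripped FBS medium were preincubated 6 hr at 37C, dosed with compound, then stimulated with 1 nM E2 (final) for 16 hr; beta-lactamase reporter read by B/G FRET fluorescence after 2 hr substrate loading.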

[5] = qHTS assay to identify small molecule agonists of the androgen receptor (AR) signaling pathway in the presence of an antagonist - cell viability counter screen (AID 1259379); further: series mostly up to about 92 µM; nearly all actives have a fitted effect of over 25% in size
How it was run: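 MDA-kb2 human breast carcinoma cells (stable MMTV-luciferase, AR/GR responsive) were seeded 3,000 cells/well, pre-incubated 5 hr at 37C without CO2, then given 3.0uM nilutamide and compounds at 15 concentrations for 16 hr. Viability was read by CellTiter-Fluor fluorescence.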

[6] = qHTS assay to identify small molecule agonists of the estrogen receptor beta (ER-beta) signaling pathway - cell viability counter screen (AID 1259380); further: nearly all actives have a fitted effect of over 30% in size; further: potency means the concentration at half of the fitted maximal effect
How it was run: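 ER-beta-UAS-bla HEK293T cells in medium with 2% charcoal-stripped FBS were preincubated 6 hr at 37C, dosed with compound in DMSO for 16 hr, then after the bla read, CellTiter-Glo was added for 30 min at room temperature; luminescence recorded.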

[7] = target: Estrogen receptor (Homo sapiens) (UniProt P03372); assay: qHTS assay to identify small molecule agonists of the estrogen receptor alpha (ER-alpha) signaling pathway in the presence of an antagonist (AID 1259383; calls by dose curve; further: top concentration of the series differs between compounds; nearly all actives have a fitted effect of over 15% in size)
Estrogen receptor (Homo sapiens), sequence (P03372 whole entry, looked up): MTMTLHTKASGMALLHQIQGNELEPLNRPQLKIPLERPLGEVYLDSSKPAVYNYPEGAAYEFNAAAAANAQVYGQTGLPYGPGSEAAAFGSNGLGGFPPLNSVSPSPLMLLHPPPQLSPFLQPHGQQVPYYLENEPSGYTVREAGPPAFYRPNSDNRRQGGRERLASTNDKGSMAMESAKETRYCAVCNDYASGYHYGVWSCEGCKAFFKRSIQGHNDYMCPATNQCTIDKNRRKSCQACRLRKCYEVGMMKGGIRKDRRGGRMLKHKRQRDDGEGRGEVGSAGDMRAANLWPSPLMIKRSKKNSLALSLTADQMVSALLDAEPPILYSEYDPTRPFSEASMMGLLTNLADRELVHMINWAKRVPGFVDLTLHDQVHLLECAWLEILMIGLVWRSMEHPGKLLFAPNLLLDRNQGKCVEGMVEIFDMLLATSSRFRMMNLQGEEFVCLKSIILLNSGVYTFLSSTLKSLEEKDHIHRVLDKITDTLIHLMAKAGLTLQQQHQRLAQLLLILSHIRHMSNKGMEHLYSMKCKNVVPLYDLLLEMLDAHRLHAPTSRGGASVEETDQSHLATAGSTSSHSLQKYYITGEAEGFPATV
How it was run: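 VM7Luc4E2 cells (endogenous full-length ER-alpha, 4×ERE-luciferase) were precultured 5 days in phenol red-free medium with 10% charcoal-stripped FBS, given 10.0nM ICI-182,780 (final), then treated with compounds at 15 concentrations for 22hr at 37C; luminescence read with ONE-Glo.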

[8] = target: Progesterone receptor (Homo sapiens) (UniProt P06401); assay: qHTS assay to identify small molecule agonists of the progesterone receptor (PR) signaling pathway (AID 1346784; calls by dose curve; further: nearly all actives have a fitted effect of over 30% in size)
Progesterone receptor (Homo sapiens), sequence (P06401 whole entry, looked up): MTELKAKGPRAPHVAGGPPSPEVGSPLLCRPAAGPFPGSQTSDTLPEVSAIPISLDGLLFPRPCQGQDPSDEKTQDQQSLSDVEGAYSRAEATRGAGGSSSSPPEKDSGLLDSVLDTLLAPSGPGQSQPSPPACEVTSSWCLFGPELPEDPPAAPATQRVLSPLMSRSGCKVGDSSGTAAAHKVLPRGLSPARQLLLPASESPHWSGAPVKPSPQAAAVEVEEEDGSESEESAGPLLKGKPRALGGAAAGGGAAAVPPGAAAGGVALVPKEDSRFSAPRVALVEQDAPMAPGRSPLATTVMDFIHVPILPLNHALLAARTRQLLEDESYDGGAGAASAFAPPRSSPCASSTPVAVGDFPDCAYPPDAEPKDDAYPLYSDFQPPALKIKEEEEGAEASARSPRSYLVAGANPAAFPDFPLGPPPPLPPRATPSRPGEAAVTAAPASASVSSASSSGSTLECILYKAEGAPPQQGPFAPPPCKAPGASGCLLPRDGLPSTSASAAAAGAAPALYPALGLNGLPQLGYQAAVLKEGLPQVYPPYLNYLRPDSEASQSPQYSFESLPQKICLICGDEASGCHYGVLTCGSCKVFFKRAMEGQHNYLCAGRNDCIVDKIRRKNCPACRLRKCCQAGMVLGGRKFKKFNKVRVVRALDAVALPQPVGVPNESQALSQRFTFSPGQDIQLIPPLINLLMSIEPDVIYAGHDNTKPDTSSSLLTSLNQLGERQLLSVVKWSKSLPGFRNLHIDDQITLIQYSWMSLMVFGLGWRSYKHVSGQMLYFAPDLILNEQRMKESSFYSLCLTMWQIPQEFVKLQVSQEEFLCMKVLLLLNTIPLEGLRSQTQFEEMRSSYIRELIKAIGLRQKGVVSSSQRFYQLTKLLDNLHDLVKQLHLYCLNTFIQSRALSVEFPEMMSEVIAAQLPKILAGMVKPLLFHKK
How it was run: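 Using charcoal-stripped serum (2%) to limit endogenous steroids, PR-UAS-bla HEK 293T cells received compounds for 16 hr at 37C after 6 hr plating; beta-lactamase FRET fluorescence was recorded following 2 hr substrate loading at room temperature.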

[9] = target: Progesterone receptor (Homo sapiens) (UniProt P06401); assay: qHTS assay to identify small molecule antagonists of the progesterone receptor (PR) signaling pathway (AID 1346795; active means well fitted inhibition curve with a large enough effect in the signal ratio in the repeat runs, not every such curve was filed as active; the % refers to the signal ratio)
How it was run: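 Inhibition of R5020-induced (1 nM final) beta-lactamase reporter signal in PR-UAS-bla HEK293T cells was scored by FRET fluorescence after overnight (16 hr) compound treatment.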

[10] = qHTS assay to identify small molecule antagonists of the progesterone receptor (PR) signaling pathway - cell viability counter screen (AID 1346798); further: series mostly up to about 92 µM; nearly all actives have a fitted effect of over 50% in size
How it was run: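 ATP content as viability readout: CellTiter-Glo luminescence, 30 min room temperature, in PR-UAS-bla HEK293T cells after 16 hr compound/R5020 treatment at 37C and 5% CO2.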

[11] = qHTS assay to identify small molecule agonists of the progesterone receptor (PR) signaling pathway - cell viability counter screen (AID 1346799; calls by dose curve; further: nearly all actives have a fitted effect of over 45% in size)
How it was run: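 Cytotoxicity in PR-bla HEK293T cells: 16 h compound, 37C; CellTiter-Glo added post-FRET read; luminescence after 30 min RT.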

[12] = qHTS assay to identify small molecule antagonists of the TGF-beta/Smad signaling pathway - cell viability counter screen (AID 1346824); further: nearly all actives have a fitted effect of over 50% in size
How it was run: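 SBE-bla HEK 293T cells were plated overnight at 37 C, then given compounds in DMSO plus TGF-beta1 (added as 0.25 ng/mL solution) for 5 hr. After the bla read, CellTiter-Glo was added to the same wells and luminescence read after 30 min at room temperature.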

[13] = qHTS assay to identify small molecule agonists of the TGF-beta/Smad signaling pathway (AID 1346859; active means well fitted activation curve with a large enough effect in the signal ratio in the repeat runs, not every such curve was filed as active; the % refers to the signal ratio; further: series mostly up to about 77 µM)
How it was run: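 Stable Smad binding element-beta-lactamase HEK 293T cells; 5 hr compound exposure at 37 C under 5% CO2; 2 hr room-temperature substrate step; fluorescence excited at 405 nm, collected at 460 nm and 530 nm.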

[14] = target: Thyrotropin-releasing hormone receptor (Homo sapiens) (UniProt P34981); assay: qHTS assay to identify small molecule antagonists of the thyrotropin-releasing hormone receptor (TRHR) signaling pathway (AID 1346877; active means well fitted inhibition curve with a large enough effect in the repeat runs, not every such curve was filed as active; further: series mostly up to about 51 µM)
Thyrotropin-releasing hormone receptor (Homo sapiens), sequence (P34981 whole entry, looked up): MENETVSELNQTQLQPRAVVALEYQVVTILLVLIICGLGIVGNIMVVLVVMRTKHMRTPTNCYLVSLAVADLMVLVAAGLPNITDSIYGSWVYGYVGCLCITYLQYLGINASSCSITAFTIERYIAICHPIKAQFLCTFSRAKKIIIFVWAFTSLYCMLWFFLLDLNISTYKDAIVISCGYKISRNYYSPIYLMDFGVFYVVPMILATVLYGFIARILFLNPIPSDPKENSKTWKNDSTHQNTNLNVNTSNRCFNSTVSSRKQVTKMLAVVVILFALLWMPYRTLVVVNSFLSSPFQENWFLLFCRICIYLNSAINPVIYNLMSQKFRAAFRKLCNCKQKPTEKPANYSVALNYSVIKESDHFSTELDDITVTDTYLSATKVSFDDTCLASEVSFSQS
How it was run: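 TRHR-expressing HEK293 cells were seeded, cultured 18 h at 37 °C, then loaded with calcium dye for 2 h. Compounds were pre-incubated 5 min at room temperature before 1 nM TRH (final) was added, and kinetic fluorescence was recorded for 3 min.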

[15] = qHTS assay to identify small molecule antagonists of the estrogen receptor beta (ER-beta) signaling pathway - cell viability counter screen (AID 1259382); further: series mostly up to about 92 µM; nearly all actives have a fitted effect of over 55% in size
How it was run: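 ER-beta-UAS-bla HEK293T cells (2,000/well, 2% charcoal-stripped FBS) were pre-incubated 6 hr at 37C, then given compound plus 1nM final 17-beta-estradiol for 16 hr. Viability was read in the same wells by CellTiter-Glo luminescence after 30 min at room temperature.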

[16] = qHTS assay to identify small molecule agonists or antagonists of the thyroid stimulating hormone receptor (TSHR) signaling pathway - wild type cell line counter screen (AID 1259384; calls by dose curve)
How it was run: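 Wild-type HEK293 cells were plated 18 h at 37 C/5% CO2, pin-dosed with compound plus Ro20-1724 medium, held 30 min at room temperature, then given cAMP-d2 and anti-cAMP-cryptate; fluorescence was read after 1 h. Fifteen concentrations, triplicate.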

[17] = target: Thyrotropin receptor (Homo sapiens) (UniProt P16473); assay: qHTS assay to identify small molecule antagonists of the thyroid stimulating hormone receptor (TSHR) signaling pathway (AID 1259385; calls by dose curve; further: nearly all actives have a fitted effect of over 20% in size)
Thyrotropin receptor (Homo sapiens), sequence (P16473 whole entry, looked up): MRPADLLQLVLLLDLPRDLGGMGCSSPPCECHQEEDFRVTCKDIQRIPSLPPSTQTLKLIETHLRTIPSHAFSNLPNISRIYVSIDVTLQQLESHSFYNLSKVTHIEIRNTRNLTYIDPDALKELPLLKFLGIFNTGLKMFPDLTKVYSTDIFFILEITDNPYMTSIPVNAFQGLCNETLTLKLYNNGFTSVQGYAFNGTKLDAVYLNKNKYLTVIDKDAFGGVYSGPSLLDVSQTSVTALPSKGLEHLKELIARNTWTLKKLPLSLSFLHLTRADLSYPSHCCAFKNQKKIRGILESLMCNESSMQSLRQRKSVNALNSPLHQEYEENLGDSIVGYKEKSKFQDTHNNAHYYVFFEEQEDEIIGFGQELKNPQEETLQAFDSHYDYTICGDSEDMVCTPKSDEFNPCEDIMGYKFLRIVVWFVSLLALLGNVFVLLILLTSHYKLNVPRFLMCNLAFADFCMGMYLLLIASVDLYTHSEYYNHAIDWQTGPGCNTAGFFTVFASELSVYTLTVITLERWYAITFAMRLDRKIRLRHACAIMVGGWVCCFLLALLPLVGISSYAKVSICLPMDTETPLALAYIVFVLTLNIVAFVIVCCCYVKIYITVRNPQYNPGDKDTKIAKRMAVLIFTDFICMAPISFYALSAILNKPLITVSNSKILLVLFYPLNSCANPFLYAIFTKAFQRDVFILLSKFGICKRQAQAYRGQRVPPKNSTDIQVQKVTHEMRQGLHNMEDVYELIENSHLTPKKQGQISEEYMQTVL
How it was run: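 TSHR-HEK293 cells were plated and held 18 h at 37C/5% CO2, then given compound plus Ro20-1724 and stimulated with TSH at 1.5 ng/mL final. After 30 min at room temperature, cAMP was detected with cAMP-d2/anti-cAMP-cryptate (1 h) by fluorescence.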

[18] = qHTS assay to identify small molecule agonists of the estrogen receptor alpha (ER-alpha) signaling pathway in the presence of an antagonist - cell viability counter screen (AID 1259386);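 further: series mostly up to about 92 µM; cells exposed to compounds for 22 h at 37 °C before the viability read; nearly all actives have a fitted effect of over 30% in size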
How it was run: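 VM7Luc4E2 cells (endogenous full-length ER-alpha, 4×ERE-luciferase) were held 5 days in phenol red-free medium with 10% charcoal-stripped FBS, plated, then given 10.0nM ICI-182,780 and compounds at 15 concentrations for 22hr at 37C; viability read by CellTiter-Fluor fluorescence.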

[19] = qHTS assay to identify small molecule agonists of the TGF-beta/Smad signaling pathway - cell viability counter screen (AID 1346829); further: top concentration of the series differs between compounds; nearly all actives have a fitted effect of over 45% in size
How it was run: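 SBE-bla HEK 293T cells plated overnight, compound exposure 5 hr at 37 C. Viability read in the same wells by CellTiter-Glo luminescence after 30 min at room temperature, following the beta-lactamase read.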

[20] = target: Androgen receptor (Homo sapiens) (UniProt P10275); assay: qHTS assay to identify small molecule agonists of the androgen receptor (AR) signaling pathway in the presence of an antagonist (AID 1259381; calls by dose curve; further: nearly all actives have a fitted effect of over 15% in size)
Androgen receptor (Homo sapiens), sequence (P10275 whole entry, looked up): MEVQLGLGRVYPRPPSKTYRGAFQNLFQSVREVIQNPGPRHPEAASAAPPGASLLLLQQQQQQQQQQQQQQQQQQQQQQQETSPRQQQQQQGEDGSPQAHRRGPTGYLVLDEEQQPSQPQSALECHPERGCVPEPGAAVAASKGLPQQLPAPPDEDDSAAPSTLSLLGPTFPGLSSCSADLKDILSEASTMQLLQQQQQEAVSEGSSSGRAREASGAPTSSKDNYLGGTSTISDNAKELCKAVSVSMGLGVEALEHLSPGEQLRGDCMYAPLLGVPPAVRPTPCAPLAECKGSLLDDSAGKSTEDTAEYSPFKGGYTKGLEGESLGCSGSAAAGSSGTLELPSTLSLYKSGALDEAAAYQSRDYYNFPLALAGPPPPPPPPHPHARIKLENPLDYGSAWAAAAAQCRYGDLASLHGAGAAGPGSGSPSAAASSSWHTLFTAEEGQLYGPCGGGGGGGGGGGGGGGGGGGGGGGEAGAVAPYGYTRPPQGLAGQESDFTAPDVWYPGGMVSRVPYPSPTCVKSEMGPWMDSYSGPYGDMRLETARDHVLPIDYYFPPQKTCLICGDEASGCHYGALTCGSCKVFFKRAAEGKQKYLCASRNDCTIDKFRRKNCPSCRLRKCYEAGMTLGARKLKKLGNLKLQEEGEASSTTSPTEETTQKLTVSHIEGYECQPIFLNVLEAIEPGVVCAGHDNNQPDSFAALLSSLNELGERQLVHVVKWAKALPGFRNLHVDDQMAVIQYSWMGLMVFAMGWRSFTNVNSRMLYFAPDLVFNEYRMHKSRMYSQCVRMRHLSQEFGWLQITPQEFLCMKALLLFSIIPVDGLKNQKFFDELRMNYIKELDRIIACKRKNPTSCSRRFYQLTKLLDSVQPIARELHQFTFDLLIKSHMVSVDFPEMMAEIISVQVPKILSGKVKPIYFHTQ
How it was run: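 MDA-kb2 human breast carcinoma cells carrying an MMTV-luciferase reporter (AR- and GR-responsive) were treated with compounds at 15 concentrations plus 3.0uM final nilutamide for 16hr at 37C without CO2; luminescence was read after ONE-Glo addition.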

Compound	Potency [1]	Potency [2]	Potency [3]	Potency [4]	Potency [5]	Potency [6]	Potency [7]	Potency [8]	Potency [9]	Potency [10]	Potency [11]	outcome [12]	outcome [13]	outcome [14]	Potency [15]	outcome [16]	Potency [17]	Potency [18]	outcome [19]	Potency [20]
Cc1cc(C(=C2C=CC(=Nc3ccc(S(=O)(=O)O)cc3S(=O)(=O)O)C=C2)c2ccc(Nc3ccc(S(=O)(=O)O)cc3)cc2)ccc1N	inactive	inactive	inactive	inactive	inactive	inactive	inactive	inactive	inactive	inactive	inactive	inactive	inactive	inactive	–	–	–	–	–	–
CC1(C)C(=O)N(Br)C(=O)N1Cl	inactive	inactive	inactive	inactive	inactive	inactive	–	–	inactive	inactive	inactive	inactive	inactive	inactive	inactive	inactive	inactive	inactive	inactive	–
C[Si](NC1CCCCC1)(NC1CCCCC1)NC1CCCCC1	inactive	inactive	inactive	inactive	inactive	27.3 µM (active)	inactive	inactive	–	–	–	inactive	inactive	inactive	–	inactive	inactive	inactive	inactive	–
O=C(O)c1ccc(CO)o1	inactive	inactive	inactive	inactive	inactive	inactive	–	inactive	inactive	inactive	inactive	inactive	inactive	inactive	–	inactive	–	inactive	inactive	–
CCC(=O)OC/C=C/c1ccccc1	inactive	inactive	inactive	inactive	inactive	inactive	inactive	–	inactive	inactive	inactive	inactive	inactive	–	–	–	–	inactive	–	–
CC(C)(O)c1ccccc1CC[C@@H](SCC1(CC(=O)O)CC1)c1cccc(/C=C/c2ccc3ccc(Cl)cc3n2)c1	inactive	inactive	inactive	inactive	inactive	–	inactive	inactive	inactive	inactive	–	inactive	inactive	inactive	inactive	inactive	inactive	–	inactive	inactive
CCOC(=O)OCC	inactive	inactive	inactive	inactive	inactive	inactive	inactive	inactive	inactive	inactive	inactive	inactive	inactive	inactive	–	inactive	inactive	inactive	inactive	–
